In the library only some 5.5% were active in any assay of this set; here they are far more common.
RORg inh – blocks mouse ROR gamma transcriptional activity; Potency, µM (doses to about 53.6 µM), for the others: top-dose activity change, negative = inhibition, most hits filed as inhibitors; Drosophila S2 Gal4-RORgamma UAS-luciferase reporter, 20 h; P51450; 5.4% of 310,000 active; further: potency means the concentration at half of the fitted maximal effect; on the % scale 0 is the no-effect control and ±100 the full control effect; nearly all actives have a fitted effect of over 60% in size
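Compounds are pin-transferred onto Drosophila Schneider cells expressing a copper-inducible Gal4–ROR gamma transactivation domain fusion. After 1 hr, copper sulfate is added to 700 uM final; luciferase is read 20 hr later.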
CtBP-E1A blk – CtBP/E1A binding inhibition. activity change, % (no concentration beside the values). AID 651724. AlphaScreen GST-E1A/His-CtBP binding, 1536-well; stronger effect = lower value. 0.49% of 340,000 active; in the data active means activity change below about -65%; inconclusive means mostly about -30% to -63%; further: on the % scale 0 is the no-effect control and ±100 the full control effect
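Homogeneous bead-based format: GST-tagged E1A captured on glutathione donor beads, His-tagged CtBP on nickel acceptor beads; compounds precede bead addition by 2 h at 37 °C.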
CBFb-RUNX1 inh – CBF-beta/RUNX1 interaction disruption. AlphaScreen CBFb-His/RUNX1-biotin binding, biochemical. Potency, µM (titrated, usually from 59.8 µM), without a hit: at the highest dose activity, negative = inhibition, actives largely listed as inhibitors. 230,000 tested, under 10 active. AID 1477; further: % of control where 0% means no effect
Target sequence (Q01196 whole entry, looked up): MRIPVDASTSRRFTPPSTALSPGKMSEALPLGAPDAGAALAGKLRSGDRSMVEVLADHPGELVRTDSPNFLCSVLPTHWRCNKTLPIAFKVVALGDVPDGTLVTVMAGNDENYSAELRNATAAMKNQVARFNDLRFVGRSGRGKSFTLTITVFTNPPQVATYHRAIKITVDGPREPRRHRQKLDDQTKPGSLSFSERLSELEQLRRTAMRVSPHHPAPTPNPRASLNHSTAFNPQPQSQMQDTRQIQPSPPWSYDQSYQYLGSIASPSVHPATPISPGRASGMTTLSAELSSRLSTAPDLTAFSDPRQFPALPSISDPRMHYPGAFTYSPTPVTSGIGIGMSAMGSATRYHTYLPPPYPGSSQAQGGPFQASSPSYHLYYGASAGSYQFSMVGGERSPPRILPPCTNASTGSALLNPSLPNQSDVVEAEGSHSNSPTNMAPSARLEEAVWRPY
Target sequence (Q13951 whole entry, looked up): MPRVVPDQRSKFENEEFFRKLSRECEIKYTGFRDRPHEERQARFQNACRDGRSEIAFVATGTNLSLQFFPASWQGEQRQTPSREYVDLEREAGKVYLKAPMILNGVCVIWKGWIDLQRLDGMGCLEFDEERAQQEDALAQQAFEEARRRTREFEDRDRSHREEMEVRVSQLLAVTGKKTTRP
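CBF-beta (His) and RUNX1 (biotin), 30 nM each; 20 min preassociation; + compound, 15 min; + beads 50 ng each (Ni, streptavidin), 90 min; RT; AlphaScreen read.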
Six1-Eya2 inh – Six1/Eya2 interaction inhibition | AlphaScreen GST-Six1/His-Eya2 binding, biochemical; stronger effect = lower value | Q15475+O00167 | 0.56% of 360,000 active | activity change, % (test concentration not listed); in the data active means activity change below about -65%; inconclusive means mostly about -30% to -63%; further: on the % scale 0 is the no-effect control and ±100 the full control effect
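AlphaScreen with GST-Six1 and His-Eya2 (5X mix: 250 nM and 500 nM), glutathione donor and nickel acceptor beads; buffer 50 mM Tris pH 8.0, 300 mM NaCl, 1 mM TCEP; 1 h at 37 C in the dark.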
MBNL1 CUG block – blocks human MBNL1 binding to CUG repeat RNA; TR-FRET MBNL1-His/biotin-(CUG)12 binding, 665/545 ratio; Potency, µM (highest dose often 57.5 µM), for the others: at the highest dose activity change, negative = inhibition, most hits filed as inhibitors; 0.036% of 280,000 active; AID 2675; active means well fitted inhibition curve with a large enough effect in the signal ratio, with a control signal flat, not every such curve was filed as active; inconclusive means small, poorly fitted or top-dose-only effect, or effect the other way, or a change in a side signal; inactive means no such curve, though single readings can be large or run the other way; the % refers to the signal ratio; further: potency means the concentration at half of the fitted maximal effect; on the % scale 0 is the no-effect control and ±100 the full control effect
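Ratiometric TR-FRET (665 over 545 nm, excitation 340 nm) tracks disruption of MBNL1-His/biotin-(CUG)12 complex after 60 min at room temperature, with compounds at 92 nM to 58 uM final.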
VP16 counter – counter-screen for ROR gamma inhibitors: Gal4-VP16 reporter | Drosophila S2 Gal4-VP16 UAS-luciferase, luminescence, 20 h | Potency, µM (titrated, usually from 53.6 µM), without a hit: at the top dose activity, negative = inhibition, most hits filed as inhibitors | 3.5% of 310,000 active | AID 2546;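 further: Gal4-VP16 expression switched on by copper sulfate through the metallothionein promoter; potency means the concentration at half of the fitted maximal effect; on the % scale 0 is the no-effect control and ±100 the full control effect; nearly all actives have a fitted effect of over 50% in size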
Numbers without * were called inactive; [ ] = remark or other dose. Unless noted, the call rests on the fitted dose curve; in most records, active means well fitted curve in the direction sought with a large enough effect; inconclusive means small, poorly fitted or top-dose-only effect, or another doubt; inactive means no such curve, though single readings can be large; an effect the other way counts as inactive or inconclusive.

CCOc1ccc(C(=O)N/N=C(\c2ccccc2)c2ccccn2)cc1 was read as RORg inh 0.199µM*, CtBP-E1A blk -66.7*, CBFb-RUNX1 inh inconclusive, Six1-Eya2 inh inconclusive, MBNL1 CUG block 19.5% and VP16 counter 0.0562µM*.
For CN(CCc1ccccc1)C(=O)c1ccc(NC(=O)Cc2ccc(NC(=O)C3CCCN(C(=O)CCc4ccccc4)C3)cc2)cc1 (centres undefined) the results were CtBP-E1A blk -3.2 and Six1-Eya2 inh -4.5.
Screening O=C(Cc1ccccc1[N+](=O)[O-])N/N=C/c1cccnc1 returned RORg inh -12.8%, CtBP-E1A blk 0.3, Six1-Eya2 inh -2.1, MBNL1 CUG block 15.6% and VP16 counter 5.6%.
`CC(C)(C)C(=O)N1CCC(O)(CS(=O)(=O)Cc2ccccc2Cl)CC1` gave RORg inh inconclusive, CtBP-E1A blk -3.1, CBFb-RUNX1 inh 1.3%, Six1-Eya2 inh 0.1, MBNL1 CUG block -8.4% and VP16 counter 5.62µM*.
Cc1ccc2cc(C3C(C#N)=C(N)Oc4c3ccc3cccnc43)c(=O)[nH]c2c1 (centres undefined) was read as RORg inh -35.1%, CtBP-E1A blk -93.7*, CBFb-RUNX1 inh inconclusive, Six1-Eya2 inh -71.7*, MBNL1 CUG block inconclusive and VP16 counter -15.7%.
`CC(C)c1nnc(NC(=O)CCC(=O)N2CCN(Cc3ccc(F)cc3)CC2)s1` gave RORg inh -2.9%, CtBP-E1A blk 0.8, Six1-Eya2 inh 3.7, MBNL1 CUG block -2.3% and VP16 counter -7.2%.
COc1ccccc1N1CCN(C(=O)CN2C(=O)c3ccccc3S2(=O)=O)CC1 was read as RORg inh -10.0%, CtBP-E1A blk 3.7, CBFb-RUNX1 inh 2.0%, Six1-Eya2 inh 10.4 and VP16 counter 1.1%.
Screening CCOc1ccc(NC(=O)/C=C/c2ccccc2)c([N+](=O)[O-])c1 returned RORg inh 2.8%, CtBP-E1A blk -16.8, CBFb-RUNX1 inh -22.2%, Six1-Eya2 inh -5.1, MBNL1 CUG block 7.9% and VP16 counter -9.5%.
CCOc1ccc(NC(=S)NC(=O)c2c(Cl)cnn2CC)c([N+](=O)[O-])c1 was read as RORg inh 7.94µM*, CtBP-E1A blk -16.5, CBFb-RUNX1 inh inconclusive, Six1-Eya2 inh -15.8, MBNL1 CUG block inconclusive and VP16 counter inconclusive.
Cn1nc([N+](=O)[O-])nc1Sc1cccc2cccnc12 was read as RORg inh 11.2µM*, CBFb-RUNX1 inh -3.7%, Six1-Eya2 inh -90.1*, MBNL1 CUG block inconclusive and VP16 counter 17.8µM*.
Screening c1ccc(-n2ncc3c(NCc4cccs4)ncnc32)cc1 returned RORg inh inconclusive, CtBP-E1A blk 0.5, CBFb-RUNX1 inh 13.2%, Six1-Eya2 inh -1.7, MBNL1 CUG block -6.6% and VP16 counter -28.7%.
Screening Cc1ccccc1NC(=S)NCc1ccco1 returned RORg inh 12.6µM*, CtBP-E1A blk 0.7, CBFb-RUNX1 inh 5.6%, Six1-Eya2 inh -6.1, MBNL1 CUG block 3.7% and VP16 counter inconclusive.
Screening CC(C)(C)NC(=S)NC(=O)C12CC3CCC(CC(C3)C1)C2 returned RORg inh 2.82µM*, CtBP-E1A blk -0.7, CBFb-RUNX1 inh 3.8%, Six1-Eya2 inh 1.1, MBNL1 CUG block -5.6% and VP16 counter 4.47µM*.
`C[C@H](NC(=O)C[C@@H]1CC[C@H]2[C@@H](COC[C@H](O)CN2Cc2ccc(C(F)(F)F)cc2)O1)c1ccccc1` gave CtBP-E1A blk 3.7 and Six1-Eya2 inh -5.3.
For CC(C)CC(C(=O)NC(C)(C)C)N(Cc1cccs1)C(=O)c1snc(C(N)=O)c1N (centres undefined) the results were RORg inh 17.3%, CBFb-RUNX1 inh 5.4%, Six1-Eya2 inh -3.7, MBNL1 CUG block 8.4% and VP16 counter 6.3%.
S=c1[nH]nc(Cc2ccccc2)n1-c1ccc(Cl)cc1 was read as RORg inh 2.24µM*, CtBP-E1A blk -3.7, CBFb-RUNX1 inh -0.1%, Six1-Eya2 inh 15.5, MBNL1 CUG block -6.7% and VP16 counter inconclusive.
Screening O=C(CSc1nnc(Cc2ccccc2)o1)Nc1cccc(F)c1 returned RORg inh -9.7%, CtBP-E1A blk 5.2, Six1-Eya2 inh -4.5, MBNL1 CUG block -4.3% and VP16 counter -3.5%.
For CCc1ccc(OCC(=O)N/N=C(\C)c2ccc(O)cc2O)cc1 the results were RORg inh 12.6µM*, CtBP-E1A blk -20.8, CBFb-RUNX1 inh 3.0%, Six1-Eya2 inh -14.9, MBNL1 CUG block -3.2% and VP16 counter inconclusive.
CC(C)CC(=O)NC(=S)Nc1ccccc1F was read as RORg inh 10µM*, CtBP-E1A blk 0.9, CBFb-RUNX1 inh -1.5%, Six1-Eya2 inh 5.3, MBNL1 CUG block -2.0% and VP16 counter inconclusive.
For CC(NC(=O)CN(C)S(=O)(=O)c1ccc(Br)s1)c1ccccc1 (centres undefined) the results were RORg inh 38.7%, CtBP-E1A blk 3.3, Six1-Eya2 inh 0.8, MBNL1 CUG block 0.4% and VP16 counter 18.3%.
Screening CCCc1nn2c(=O)cc(CSCC(=O)Nc3ccc(OC)cc3)nc2s1 returned RORg inh -0.4%, CtBP-E1A blk 4.3, Six1-Eya2 inh 0.3, MBNL1 CUG block 2.7% and VP16 counter -4.9%.
Screening CN(C)c1ccc(CN2CCC(C(=O)NC(c3ccc(Cl)cc3)c3cnccn3)CC2)cc1 (centres undefined) returned CtBP-E1A blk -21.7 and Six1-Eya2 inh -26.6.
`S=C1NC[C@H](c2ccccc2)N1CC1CCCCC1` gave RORg inh 1.12µM*, CtBP-E1A blk -3.2, CBFb-RUNX1 inh -1.2%, Six1-Eya2 inh -5.0, MBNL1 CUG block 5.3% and VP16 counter 4.47µM*.
Cc1ccc(NC(=S)NCC(C)CSc2ccc(Cl)cc2)cc1 (centres undefined) was read as RORg inh 2.82µM*, CtBP-E1A blk -1.1, CBFb-RUNX1 inh -4.6%, Six1-Eya2 inh 5.0, MBNL1 CUG block 6.7% and VP16 counter inconclusive.
Screening COc1ccc(C(=O)COC(=O)CCS(=O)(=O)c2ccc(C)cc2)c(OC)c1 returned CtBP-E1A blk -4.9 and Six1-Eya2 inh -7.6.
Screening CC1CN(C(=O)COC(=O)c2cc(=O)[nH]c3ccccc23)CC(C)O1 (centres undefined) returned CtBP-E1A blk 4.6 and Six1-Eya2 inh 0.0.
C/C(=N\Nc1nc(C)cc(-c2ccccc2)n1)c1ccc(O)cc1 was read as RORg inh inconclusive, CtBP-E1A blk -0.7, Six1-Eya2 inh -2.7, MBNL1 CUG block 8.5% and VP16 counter inconclusive.
For O=C1c2ccccc2C(=O)c2c(NCc3cccnc3)cccc21 the results were RORg inh -19.5%, CtBP-E1A blk -8.2, CBFb-RUNX1 inh 4.6%, Six1-Eya2 inh inconclusive, MBNL1 CUG block inconclusive and VP16 counter 3.16µM*.

Screening results from PubChem BioAssay.
